# PI5P4K alpha inh: blocks human PI5P4K alpha kinase activity; P48426; PI5P4Kalpha enzyme, ADP-Glo luminescence, 60 min; active compounds read low; 330,000 compounds, 1.2% hits; max response, %; active = max response of -50% or lower; inconclusive = between -30% and -50%; inactive = -30% or higher; note: value at the top dose of about 77 µM; % is set by controls: 0 for no effect and ±100 for the full control effect
#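 Single end-point luminescence (ADP-Glo) quantified ADP from PI5P4Kalpha turnover; ATP 5 microM final, 1 h at RT, 0.1% CHAPS and 0.28 mM EGTA in HEPES pH 7.4.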
# JMJD2A Tudor: blocks the human JMJD2A Tudor domain. O75164. AlphaScreen JMJD2A-Tudor / H3K4me3 peptide binding. Potency, µM (highest dose often 114 µM), for inactives: top-dose activity change, negative = inhibition, actives largely listed as inhibitors. 390,000 compounds, 4.4% hits; note: potency is the fitted concentration of half-maximal effect; % is set by controls: 0 for no effect and ±100 for the full control effect; nearly all actives have a fitted effect of over 50% in size
# G9a block: G9a (human) methyltransferase inhibition; Q96KQ7; Potency, µM (highest dose often 102 µM), inactives show at the top dose activity, negative = inhibition, usual class: inhibitors; G9a H3K9 monomethylation, AlphaScreen, 2 h; 350,000 compounds, 8.8% hits; note: potency is the fitted concentration of half-maximal effect; % is set by controls: 0 for no effect and ±100 for the full control effect; nearly all actives have a fitted effect of over 75% in size
#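 G9a (20 nM) was preincubated 15 min with compound, then reacted 2 h at room temperature with 500 nM biotin-H3K9 peptide and 20 µM SAM. Monomethyl-H3K9 detected by AlphaScreen using anti-H3K9me1 antibody.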
# BAZ2B block: blocks human BAZ2B; Q9UIF8; AlphaScreen BAZ2B-H3K14Ac peptide displacement; Potency, µM (doses to about 114 µM), without a hit: at the highest dose activity change, negative = inhibition, hits mostly inhibitors; 360,000 compounds, 4.4% hits; note: potency is the fitted concentration of half-maximal effect; % is set by controls: 0 for no effect and ±100 for the full control effect; nearly all actives have a fitted effect of over 60% in size
#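 BAZ2B 50 nM plus b-H3(5-23)K14Ac 50 nM, PBS pH 7.4/0.01% Tween-20, 30 min RT; compound added (max 110 uM), 30 min RT; streptavidin donor/Ni-chelate acceptor beads 10 ug/mL final, 20 min dark; AlphaScreen read.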
# HP1b binding inh: HP1-beta chromodomain-methylated histone interaction inhibition. 390,000 compounds, 0.56% hits. AlphaScreen HP1-beta / biotin-H3K9me3 peptide binding. AID 540317. Potency, µM (doses to about 114 µM), inactives show at the top dose activity change, negative = inhibition, actives largely listed as inhibitors; note: potency is the fitted concentration of half-maximal effect; nearly all actives have a fitted effect of over 70% in size
#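 AlphaScreen: HP1-beta (50 nM) preformed 30 min with biotin-H3(1-18)K9me3 peptide (50 nM) in PBS pH 7.4, 0.01% Tween-20. Compound added for 30 min at RT, then streptavidin donor/nickel chelate acceptor beads (10 ug/mL) for 30 min.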
# PLK1 PBD inh: PLK1 (human) polo-box domain binding inhibition; 360,000 compounds, 2.8% hits; AID 720504; Plk1 PBD binding of FITC phosphopeptide, fluorescence polarization; Potency, µM, without a hit: max response, negative = inhibition, usual class: inhibitors; note: potency is the fitted concentration of half-maximal effect; series mostly up to about 57 µM; % is set by controls: 0 for no effect and ±100 for the full control effect; nearly all actives have a fitted effect of over 65% in size
# * = called active by the depositor; ? = inconclusive; . = not tested or not shown; ! = a repeat was not active; [ ] = another dose, or the depositor's remark. An excerpt weighted towards active compounds, which were near 12% of everything screened. Unless noted, calls come from the whole dose curve; as a rule, active = well fitted curve in the direction sought with a large enough effect; inconclusive = small, poorly fitted or top-dose-only effect, or another doubt; inactive = no such curve, though single readings can be large; an effect the other way counts as inactive or inconclusive.
SMILES,PI5P4K alpha inh,JMJD2A Tudor,G9a block,BAZ2B block,HP1b binding inh,PLK1 PBD inh
O=c1[nH]c(O)c(/C=C2\C=Nc3ccc(OCc4ccccc4)cc32)c(=O)[nH]1,-27.7,?,-10.9%,?,16.9%,23.8µM*
C[N+]1([O-])[C@@H]2CC(OC(=O)[C@@H](CO)c3ccccc3)C[C@@H]1[C@H]1O[C@H]12 (some centres undefined),.,.,8.9%[59 µM],.,.,.
O=C(c1csnn1)N1CCC[C@@]2(CCN(Cc3ccncc3)C2)C1,.,.,-2.6%[12.7 µM],.,.,.
COc1cc(C(c2c(C)[nH]n(-c3ccccc3)c2=O)c2c(C)[nH]n(-c3ccccc3)c2=O)cc(OC)c1OC,.,?,15.3%[0.501 µM],44.7µM*,-8.2%,2.12µM*
Oc1cc2c(cc1O)[C@H]1c3ccccc3CN[C@H]1CC2,.,.,1.41µM*,.,.,.
COC(=O)C(O)(c1c(C)[nH]n(-c2ccccc2)c1=O)C(F)(F)F (centres undefined),0.7,-29.9%[57.1 µM],31.6µM*,?,45.5%,23.8µM*
CC(=O)Nc1c2sscc-2n(C)c1=O,.,.,-21.4%[12.7 µM],.,.,.
CCOC(=O)N1CCC(NC(=O)c2ccc3c(c2)N(Cc2cccc(C)c2)C(=O)c2ccccc2S3(=O)=O)CC1,.,-19.5%,5.5%[59 µM],-12.5%,41.8%,.
COC(=O)c1nc(-c2ccc3c(n2)C(=O)C(N)=C(OC)C3=O)c(N)c(-c2ccc(OC)c(OC)c2O)c1C,-7.3,-31.0%,10µM*,?,-3.8%,-6.3%
CC[C@H]1CN(C)C[C@@]2(C(=O)OC)Cc3c([nH]c4ccccc34)C(=O)C[C@@H]12,7.6,-7.5%,.,.,27.1%,1.7%
CCOC(=O)c1[nH]c(=O)c2ccccc2c1O,.,-17.2%,?,14.8%,4.1%,0.1%
COc1ccc(-c2n[nH]c(=S)n2-c2ccc3c(c2)OCCO3)cc1OC,-1.7,3.16µM*,.,-10.2%,8.2%,-11.8%
O=C1Nc2ccc(Cl)cc2C(c2ccccc2)=NC1O (centres undefined),.,.,-13.2%[59 µM],.,.,.
COc1ccc(CNCCc2c[nH]c3ccccc23)c(OC)c1C,15.5,5.62µM*,15.8µM*,56.2µM*,?,-9.2%
COc1ccc(N2CCN(Cc3nc4ccccc4[nH]3)CC2)cc1,-10.8,-33.8%,31.6µM*,-25.8%,15.8%,-1.0%
CCC(Oc1ccc(Cl)cc1)C(=O)OC1CC2CCC(C1)N2C (centres undefined),.,.,13.4%[59 µM],.,.,.
CC[C@H]1CC2CN3CCc4c([nH]c5cc(OC)ccc45)[C@](C(=O)OC)(C2)[C@H]13,2.4,39.8µM*,.,.,-27.5%,-0.7%
C[C@](N)(CCP(=O)(O)O)C(=O)O,7.7,3.98µM*,14.1µM*!,?,-15.3%,-8.8%
Cc1cc(/C=C2/C(=O)NC(=O)N(c3ccc(Br)cc3)C2=O)c(C)n1C,-14.7,-12.3%,-4.3%,-8.4%,8.8%,-6.4%
S=c1[nH]nc(-c2ccc3ccccc3n2)n1-c1ccc2c(c1)OCCO2,-14.9,44.7µM*,.,?,8.4%,-21.2%
Fc1ccc(CNCCc2c[nH]c3ccccc23)cc1,15.2,?,?,?,25.6%,-16.0%
C=CCN1CC[C@]23CCCCC2[C@H]1Cc1ccc(O)cc13 (some centres undefined),.,.,23.0%[12.7 µM],.,.,.
CCC(C(=O)Nc1ccccc1F)N1C(=O)CN=C(c2ccccc2)c2ccccc21 (centres undefined),.,-22.3%,-28.5%[59 µM],.,-0.3%,.
O=C1NS(=O)c2cc([N+](=O)[O-])cc([N+](=O)[O-])c21 (centres undefined),-24.2,-14.1%,.,?,44.1%,23.8µM*
O=[As](O)(O)c1ccc(N=Nc2ccc(O)cc2)cc1,-12.9,-12.0%,-6.8%,-17.0%,-1.5%,-5.7%
SMILES,PI5P4K alpha inh,JMJD2A Tudor,G9a block,BAZ2B block,HP1b binding inh,PLK1 PBD inh
CCN1C(=O)NC(=O)/C(=C/c2cc(C)n(-c3sc(C)c(C)c3C#N)c2C)C1=O,?,?,-33.2%[59 µM],-15.9%,?,2.12µM*
C/C=C1\CN2[C@H]3C[C@@]45c6ccccc6N(C)[C@H]4[C@@H]2CC1C3[C@H]5O (some centres undefined),-0.6,-17.0%,.,.,14.2%,-1.0%
CCOc1cc(CNCCc2ccccc2F)ccc1OC,-0.1,44.7µM*,8.91µM*,39.8µM*,-36.4%,-4.8%
Oc1cc2c(cc1O)[C@H]1c3ccccc3CN[C@@H]1CC2,.,.,2.51µM*,?,.,.
Nc1ccc2c3c(cccc13)CC2,6.0,-31.5%,39.8µM*,?,-11.5%,-13.7%
O=c1c2ccccc2nc(/C=C/c2ccccc2O)n1-c1ccc(Br)cc1,.,-29.4%,-2.0%[59 µM],-0.8%,23.7%,.
Cc1cc(/C=C2\C(=O)NC(=O)N(c3ccc(Br)cc3)C2=O)c(C)n1-c1cc(C(=O)O)cc(C(=O)O)c1,-77.4*,22.4µM*,20µM*,56.2µM*,?,11.9µM*
Cc1nc2cc([N+](=O)[O-])ccc2c(=O)n1-c1ccccc1[N+](=O)[O-],1.7,-15.5%,-12.5%[0.501 µM],-14.9%,41.7%,-8.2%
COc1ccc(C(=O)N/N=C/C23CC[C@@H](O)CC2(O)CC[C@@H]2[C@@H]3CCC3(C)C(C4=CC(=O)OC4)CCC23O)cc1 (some centres undefined),-5.4,-35.1%,50.1µM*,-13.0%,-3.9%,-3.7%
COc1ccc(CN2CCN(c3ncnc4sc5c(c34)CCCC5)CC2)cc1F,.,-29.8%,?,-28.6%,5.1%,.
Cn1c(O)c(/C=C2\C=Nc3ccccc32)c(=O)n(C)c1=O,-6.4,-5.3%,?,-18.4%,15.9%,-12.5%
C[C@]12CC[C@@H](O)CC1CCC1C2CC[C@]2(C)C(=O)CC[C@@H]12 (some centres undefined),.,.,30.6%[12.7 µM],.,.,.
O=C(/C=C/c1ccccc1)NC(NC(=S)Nc1cccc2cccnc12)C(Cl)(Cl)Cl (centres undefined),.,.,14.1µM*,.,.,.
COc1ccc2c(c1)C1OCCNC1CC2 (centres undefined),-5.3,.,.,.,.,2.7%
COC(=O)C(O)(c1c[nH]c2ccccc12)C(F)(F)F (centres undefined),-0.3,-12.6%,7.7%,7.6%,31.8%,-1.0%
COC(=O)CSc1nc2sc3c(c2c(=O)n1C1CCCCC1)CCN(C)C3,.,.,44.7µM*,-30.0%,.,.
C=C1C(O)C2OC3(CCC(/C=C/C(C)C4CC(C)=CC5(OC(CC(C)(O)C(=O)O)CCC5O)O4)O3)CCC2OC1C(O)CC(C)C1OC2(CCCCO2)CCC1C (centres undefined),.,.,27.0%[2.33 µM],.,.,.
